Results as given in PubChem BioAssay (Tox21).
Records with an inconclusive call do not appear. The source made the active and inactive calls. Unless noted, calls follow the shape of the dose curve; as a rule, active = well fitted curve in the direction sought with a large enough effect in the repeat runs; inconclusive = weak or mixed curves; inactive = no such curve, though single readings can be large; an effect the other way counts as inactive or inconclusive.

Tests used:
[1] = target: Retinoic acid receptor RXR-alpha (Homo sapiens) (UniProt P19793); experiment: qHTS assay to identify small molecule agonists of the RXR signaling pathway (AID 1159527; calls by dose curve; also: nearly all actives have a fitted effect of over 35% in size)
Outline: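 Fluorescence ratio readout (460 vs 530 nm) from GeneBLAzer RXR-alpha HEK 293T cells after 16 hr compound treatment; cells seeded 5 hr beforehand in low-serum, charcoal-stripped medium.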

[2] = qHTS assay to identify small molecule antagonists of the retinoid acid receptor (RAR) signaling pathway - cell viability counter screen (AID 1159551); also: nearly all actives have a fitted effect of over 35% in size
Outline: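 ATP-based viability, C3RL4 cells, 6 h at 37 C with 1 uM final retinol co-added after compound; luminescence read 30 min post CellTiter-Glo, RT.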

[3] = qHTS assay to identify small molecule agonists of the RXR signaling pathway - cell viability counter screen (AID 1159529);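 also: HEK 293T cells carrying an RXR-alpha UAS beta-lactamase reporter; series mostly up to about 77 µM; nearly all actives have a fitted effect of over 50% in size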
Outline: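 Viability read-out for the RXR-alpha agonist qHTS: luminescent CellTiter-Glo signal after 30 min at RT. HEK 293T bla reporter cells, 2% charcoal-stripped FBS, 16 hr compound incubation; tetraoctyl ammonium bromide as cytotoxic control.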

[4] = qHTS assay to identify small molecule antagonists of the retinoic acid receptor (RAR) signaling pathway (AID 1159552; also: nearly all actives have a fitted effect of over 50% in size)
Outline: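 Using a RARE-driven luciferase construct in C3RL4 cells, retinol at 1 uM final provided the agonist stimulus while compounds were co-applied. After 6 hours at 37 C, luminescence was recorded to flag inhibitors of retinol signaling.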

[5] = qHTS assay to identify small molecule agonists of the retinoic acid receptor (RAR) signaling pathway (AID 1159553); also: potency is read from the fitted curve at half-maximal effect
Outline: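 Quantitative high-throughput format: the Tox21 10K library was tested on C3RL4 RARE-luciferase cells for 6 hr at 37 C and 5% CO2, with luminescence measured after a 30 min room-temperature reagent step.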

[6] = qHTS assay to identify small molecule antagonists of the estrogen related receptor (ERR) signaling pathway - cell viability counter screen (AID 1224818);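 also: series mostly up to about 46 µM; viability measured after 17.5 h of compound exposure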
Outline: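 Quantitative high-throughput viability counter screen in ERR cells. Compounds (DMSO) incubated 17.5 h at 37 C; read-out was CellTiter-Fluor fluorescence.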

[7] = qHTS assay to identify small molecule antagonists of the estrogen related receptor signaling pathway with the pleiotropic PPARgamma coactivator (PGC) cell viability counter screen (AID 1224822; also: series mostly up to about 46 µM)
Outline: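 Cytotoxicity in the PGC/ERR cell line is assessed with CellTiter-Fluor, read as fluorescence intensity 30 min after reagent addition, following 17.5 h compound treatment at 37 C.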

[8] = qHTS assay to identify small molecule agonists of the estrogen related receptor (ERR) signaling pathway (AID 1224820)
Outline: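 Following a 6 h settling period, 2,000 ERR cells per well receive DMSO-dissolved compounds by pin tool and incubate 18 h at 37 C; agonist activity is scored from One-Glo luminescence read 30 min post-addition.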

[9] = tested on: estrogen-related receptor alpha (ERRalpha) with PGC-1alpha coactivator, human; experiment: qHTS assay to identify small molecule antagonists of the estrogen related receptor signaling pathway with the pleiotropic PPARgamma coactivator (PGC) (AID 1224821; calls by dose curve;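 also: series mostly up to about 46 µM; lower luminescence signal means antagonism of PGC/ERR signalling; nearly all actives have a fitted effect of over 50% in size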)
Outline: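 Screening used NTP's PGC/ERR cells, dosed via pin tool with compound in DMSO alongside positive and negative controls. After 18 h at 37 C, One-Glo reagent sat 30 min at room temperature before luminescence detection.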

[10] = qHTS assay to identify small molecule antagonists of the estrogen related receptor (ERR) signaling pathway (AID 1224819;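 also: luminescence from an ERR-driven luciferase reporter measured with One-Glo reagent; series mostly up to about 46 µM; nearly all actives have a fitted effect of over 50% in size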)
Outline: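 ERR reporter cell line (NTP) plated at 2,000 cells/well, settled 6 h at 37C/5% CO2, then exposed to LOPAC compounds for 18 h at 37C. One-Glo luciferase luminescence read after 30 min at room temperature.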

Measured: Potency

Retinoic acid receptor RXR-alpha (Homo sapiens), sequence (P19793 whole entry, looked up): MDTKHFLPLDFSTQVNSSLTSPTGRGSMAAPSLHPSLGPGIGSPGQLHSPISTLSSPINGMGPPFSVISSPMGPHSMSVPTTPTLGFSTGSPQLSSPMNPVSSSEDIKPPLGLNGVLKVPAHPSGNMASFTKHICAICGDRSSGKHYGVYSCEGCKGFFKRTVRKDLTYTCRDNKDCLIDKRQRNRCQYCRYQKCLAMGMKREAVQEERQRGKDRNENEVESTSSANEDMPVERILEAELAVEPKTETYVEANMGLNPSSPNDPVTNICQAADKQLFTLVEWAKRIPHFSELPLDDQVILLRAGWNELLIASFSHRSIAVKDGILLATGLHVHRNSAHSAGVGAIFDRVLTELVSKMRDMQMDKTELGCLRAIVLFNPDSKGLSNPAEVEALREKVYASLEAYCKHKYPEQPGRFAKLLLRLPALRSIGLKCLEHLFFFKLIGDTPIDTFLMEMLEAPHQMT

COC[C@H](c1ccc(C(F)(F)F)cc1)N1CCN(C2(C)CCN(C(=O)c3c(C)ncnc3C)CC2)C[C@H]1C
inactive: [1] | [2]

CO
inactive: [1] | [3] | [2]

Cc1ccc(Nc2ccc(O)c3c2C(=O)c2ccccc2C3=O)cc1
inactive: [1] | [3] | [2]

CCCCN(CCO)CCO
inactive: [1] | [2]

[O-][N+](=Nc1ccccc1)c1ccccc1
inactive: [1] | [3] | [2]

Nc1nc(F)nc2c1ncn2[C@@H]1O[C@H](CO)[C@@H](O)[C@@H]1O
inactive: [1] | [3] | [2]

COC(=O)CCCC(=O)O
inactive: [1] | [3] | [2]

CC(=O)c1ccc(C)cc1
inactive: [1] | [3] | [2]

Cc1c(F)cc2c(=O)c(C(=O)O)cn3c2c1CCC3C (stereo unspecified)
inactive: [1] | [3] | [2]

C=C[Si](OC)(OC)OC
inactive: [1] | [3] | [2]

CC/C=C\CCCCO
inactive: [1] | [3] | [2]

NC(=O)c1ncn([C@@H]2O[C@H](CO)[C@@H](O)[C@H]2O)c1N
inactive: [1] | [3] | [4] | [5]

NC(N)=NS(=O)(=O)c1ccc(N)cc1
inactive: [1] | [3] | [2]

CCOC(=O)[C@H](CCc1ccccc1)N[C@@H](C)C(=O)N1CCC[C@H]1C(=O)O
inactive: [1] | [3] | [2]

CC(C)[C@H](N)C(=O)OCCOCn1cnc2c(=O)[nH]c(N)nc21
inactive: [1] | [3] | [2]

Cn1ccc2cc3c(cc21)CCN3C(=O)Nc1cccnc1
inactive: [6] | [7]

CCN1CCCC1CNC(=O)c1cc(S(N)(=O)=O)ccc1OC (stereo unspecified)
inactive: [6] | [7]

CCC(=O)Nc1cccc(N)c1
inactive: [3] | [4] | [5]

CCCCCCOC(=O)CC(CC(=O)OCCCCCC)(OC(=O)CCC)C(=O)OCCCCCC
inactive: [3] | [2] | [4] | [5]

CCCCCCCCCCCCCCC
inactive: [3] | [2] | [4] | [5]

CCCC=O
inactive: [3] | [2] | [4] | [5]

CCCCNc1ccccc1
inactive: [3] | [4] | [5]

CCC(=O)/C=C/c1ccc(OC)cc1
inactive: [3] | [4]
active: [5] 61100 nM

CC(C)(O)c1ccccc1
inactive: [3] | [2] | [4] | [5]

CC(C)(C)N(CCO)CCO
inactive: [3] | [2] | [4] | [5]

Cc1nc(-c2ccc(OCC(C)C)c(C#N)c2)sc1C(=O)O
inactive: [3] | [4]
active: [5] 94.4 nM

C=C(C)C1CC=C(C)C(O)C1 (stereo unspecified)
inactive: [3] | [2] | [4] | [5]

CCCCCCOC(=O)c1ccccc1O
inactive: [3] | [2] | [4] | [5]

Cc1onc(-c2ccccc2)c1-c1ccc(S(N)(=O)=O)cc1
inactive: [3] | [4] | [5]

COC(=O)[C@H]1[C@H]2C[C@@H]3c4[nH]c5cc(OC)ccc5c4CCN3C[C@H]2C[C@@H](OC(=O)COc2ccc(OC)cc2)[C@@H]1OC
inactive: [3] | [4] | [5]

O=[N+]([O-])c1ccc(Oc2ccc([N+](=O)[O-])cc2)cc1
inactive: [3] | [2] | [4] | [5]

O=C(O)c1cccc(C(=O)O)n1
inactive: [3] | [2] | [4] | [5]

NC(=O)c1ncn([C@@H]2O[C@H](CO)[C@@H](O)[C@H]2O)c1O
inactive: [3] | [2] | [4] | [5] | [6] | [7]

C#CC(C)(O)CC(C)C (stereo unspecified)
inactive: [3] | [2] | [4] | [5]

CC(=O)NC(Cc1ccccc1)C(=O)O (stereo unspecified)
inactive: [3] | [2] | [4] | [5]

CC(C)COC(=O)C(C)C
inactive: [3] | [2] | [4] | [5]

O=C1CC2(CCCC2)CC(=O)N1
inactive: [3] | [2] | [4] | [5]

CN(C)C(=O)C(CCN1CCC(O)(c2ccc(Cl)cc2)CC1)(c1ccccc1)c1ccccc1
not listed: [1] | [9] | [10]
inactive: all other assays above

CCCCCCCCN(C)CCCCCCCC
inactive: [3] | [2] | [4] | [5]

CCO[Si](CCCN=C=O)(OCC)OCC
inactive: [3] | [2] | [4] | [5]

CCCCCN(CCCCC)C(=O)C(CCC(=O)O)NC(=O)c1ccc(Cl)c(Cl)c1 (stereo unspecified)
inactive: [3] | [2] | [4] | [5] | [6] | [7]

CCOC(=O)Nc1ccc2c(c1)N(C(=O)CCN1CCOCC1)c1ccccc1S2
inactive: [3] | [2] | [4] | [5]

c1cc(CN2CCCCC2)cc(OCCCNc2nc3ccccc3s2)c1
not listed: [1] | [7] | [10]
inactive: all other assays above

CCCCC1CCCCC(=O)O1 (stereo unspecified)
inactive: [3] | [4] | [5]

C=C(C)C(=O)OCCC(C)OC(=O)C(=C)C (stereo unspecified)
inactive: [3] | [4] | [5]

COCCOC(=O)CC#N
inactive: [3] | [2] | [4] | [5]

CCC(C)OC(=O)N1CCCCC1CCO (stereo unspecified)
inactive: [3] | [4] | [5]

CCO[Si](C)(OCC)OCC
inactive: [3] | [4] | [5]

C[C@H]1O[C@@H](n2cc(F)c(=O)[nH]c2=O)[C@H](O)[C@@H]1O
not listed: [1]
inactive: all other assays above

CCCCCCC(=O)OCC
inactive: [3] | [2] | [4] | [5]

COc1cc(CCC(C)=O)ccc1O
inactive: [3] | [4] | [5]

CC(C)(C)C(=O)/C=C/c1ccc(Cl)cc1
inactive: [3] | [2] | [4] | [5]

CC(C)c1ccc2oc3nc(N)c(C(=O)O)cc3c(=O)c2c1
inactive: [3] | [2] | [4]
active: [5] 2110 nM

CCCOc1ccccc1-c1nc2n[nH]nc2c(=O)[nH]1
inactive: [3] | [2] | [4] | [5] | [6] | [7]

CC(C)(O)Cc1ccccc1
inactive: [3] | [2] | [4] | [5]
